Assay outcomes (PubChem BioAssay)
In the library only some 5.7% were active in any assay of this set; here they are far more common.
AHR activator = human AHR activation; P35869; AID 2796; activation, % at 5 µM; 320,000 compounds, 2.5% hits; AHR-responsive luciferase reporter cells, luminescence; in the data active = activation above about 47%;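 note: 0% = vehicle wells and 100% = reference agonist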
ssDAF-12 act = activators of S. stercoralis DAF-12 nuclear receptor | HEK293 ssDAF-12/GRIP1 lit1-tk-luc reporter, luminescence; % of 3 µM dafachronic acid response | activation, % at 6.8 µM | 370,000 compounds, 1% hits;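 active = activation above the mean over all tested compounds plus 3 SD, cut at about 0.9% in these data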;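 note: 0% = DMSO-only wells and 100% = 3 µM delta7-dafachronic acid wells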
DAX1 inh-1 = inhibitors of DAX1 repression of SF-1 activated StAR promoter. HEK293T StAR-luciferase reporter, SF-1/DAX-1 repression relief. inhibition, % at 6.8 µM. 370,000 compounds, 1.1% hits;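 active = inhibition above the mean over all tested compounds plus 3 SD, cut at about 3.6% in these data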;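 note: 0% = DAX-1 cells with DMSO and 100% = cells lacking DAX-1 with DMSO; higher inhibition means more luminescence from relief of DAX-1 repression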
hcDAF-12 act = H. contortus DAF-12 activation, primary screen; AID 652067; HEK293 hcDAF-12 lit1-tk-luc reporter, luminescence; 0% DMSO, 100% Δ7-dafachronic acid; 370,000 compounds, 1.4% hits; activation, % at 6.8 µM;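 active = activation above the mean of all tested compounds plus 3 SD, cut at about 5.5% in these data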;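 note: 100% = response to 3 µM Δ7-dafachronic acid high control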
hgDAF-12 ag = hgDAF-12 agonism, primary luciferase screen; HEK293 GAL4-hgDAF12 UAS-luciferase reporter, agonist luminescence; normalized to butyrate control; activation, % at 6.8 µM; 370,000 compounds, 1.8% hits; AID 687014;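 active = activation above a cutoff set at the mean of all screened compounds plus 3 SD, cut at about 10% in these data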;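 note: 0% = DMSO wells and 100% = sodium butyrate wells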
DAX1 inh-2 = NR0B1 (DAX1) inhibition | P51843 | HEK293 Gal4-DAX1 luciferase reporter, luminescence | inhibition, % at 6.75 µM | 340,000 compounds, 0.99% hits | AID 504766;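 active = inhibition above the mean over all tested compounds plus 3 SD, cut at about 4.2% in these data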;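 note: 0% = DAX1-transfected cells with DMSO and 100% = empty-vector control cells with DMSO; inhibition shows as a rise in luminescence from relieved DAX1 repression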
Target sequence (P51843 207-470 limits assumed): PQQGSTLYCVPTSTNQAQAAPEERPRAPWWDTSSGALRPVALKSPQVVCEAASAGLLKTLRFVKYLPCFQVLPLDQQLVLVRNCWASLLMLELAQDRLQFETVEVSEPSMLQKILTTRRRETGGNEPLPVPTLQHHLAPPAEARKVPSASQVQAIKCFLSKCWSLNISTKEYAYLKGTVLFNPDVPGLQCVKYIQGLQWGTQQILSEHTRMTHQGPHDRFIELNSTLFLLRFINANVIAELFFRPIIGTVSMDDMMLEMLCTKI
Active calls of the source: *.

For COc1cc(/C=C2\Oc3cc(O)ccc3C2=O)ccc1O the results were AHR activator 1, ssDAF-12 act -1, DAX1 inh-1 4.3*, hcDAF-12 act 2, hgDAF-12 ag 9 and DAX1 inh-2 7.4*.
`O=C1NC(=Nc2ccc3ccccc3c2)S/C1=C/c1ccco1` gave AHR activator 20, ssDAF-12 act 2.0*, DAX1 inh-1 0, hcDAF-12 act 4, hgDAF-12 ag 7 and DAX1 inh-2 1.
`CCCN(C(=O)CSc1nnc2ccccn12)C1CCS(=O)(=O)C1` (configuration not stated) gave AHR activator 1, ssDAF-12 act -1, DAX1 inh-1 -1, hcDAF-12 act 0, hgDAF-12 ag -2 and DAX1 inh-2 0.
`COc1ccccc1NC(=O)C/C(C)=N/NC(=O)COc1c(Br)cc(Br)cc1OC` gave AHR activator 10, ssDAF-12 act -2, DAX1 inh-1 4.2*, hcDAF-12 act -1, hgDAF-12 ag 1 and DAX1 inh-2 3.
`CCOc1ccc(NC(=O)CN2CCN(c3ccccc3C)CC2)cc1S(=O)(=O)N1CCCC1` gave AHR activator 1, ssDAF-12 act -2, DAX1 inh-1 0, hcDAF-12 act 2, hgDAF-12 ag 1 and DAX1 inh-2 0.
For CCOC(=O)[C@H]1[C@H]2COc3cc(OC)ccc3[C@@H]2N2C(=O)CN(Cc3ccco3)C(=O)[C@@]12C the results were AHR activator 0, ssDAF-12 act -1, DAX1 inh-1 0, hcDAF-12 act -1, hgDAF-12 ag -1 and DAX1 inh-2 -1.
Screening COc1ccc(OCc2nc(N)nc(Nc3ccc(C)cc3)n2)cc1 returned AHR activator 65*, ssDAF-12 act -1, DAX1 inh-1 1, hcDAF-12 act 0, hgDAF-12 ag 3 and DAX1 inh-2 1.
`CC1(C)CC(=O)C=C(Nc2ccc(Cl)c(Br)c2)C1` gave AHR activator 68*, ssDAF-12 act -1, DAX1 inh-1 0, hcDAF-12 act 0, hgDAF-12 ag -2 and DAX1 inh-2 -1.
Screening CCn1cc(/C=C(\NC(=O)c2ccccc2)C(=O)N2CCOCC2)c2ccccc21 returned ssDAF-12 act -2, DAX1 inh-1 -1, hcDAF-12 act -1, hgDAF-12 ag -2 and DAX1 inh-2 0.
CCOC(=O)C1=C(O)/C(=C\c2cc(C)n(-c3ccc(F)cc3)c2C)N=C1C was read as AHR activator 2, ssDAF-12 act 0, DAX1 inh-1 0, hcDAF-12 act -1, hgDAF-12 ag -1 and DAX1 inh-2 0.
Fc1ccc2[nH]c3c(Cl)ncnc3c2c1 was read as AHR activator 14, ssDAF-12 act 1.0*, DAX1 inh-1 1, hcDAF-12 act 5, hgDAF-12 ag 2 and DAX1 inh-2 -1.
COc1ccc(-c2nc3ccccc3o2)cc1NC(=O)c1ccc(Br)o1 was read as AHR activator 77*, ssDAF-12 act -1, DAX1 inh-1 0, hcDAF-12 act 0, hgDAF-12 ag 5 and DAX1 inh-2 1.
`Cc1ccc(-c2noc(-c3ccoc3C)n2)cc1` gave AHR activator 11, ssDAF-12 act 0, DAX1 inh-1 1, hcDAF-12 act 5, hgDAF-12 ag 10 and DAX1 inh-2 1.
Screening CC(C)(C)C1=CC(=O)C(=O)C(C(C)(C)C)=C1 returned AHR activator -2 and DAX1 inh-2 2.
O=C1Nc2ccccc2/C1=C\C(=O)c1ccccc1 was read as AHR activator 8, ssDAF-12 act -1, DAX1 inh-1 -1, hcDAF-12 act -1, hgDAF-12 ag -2 and DAX1 inh-2 -2.
For O=C(CN1CCCCCC1)Nc1cccc(NC(=O)CN2CCCCCC2)c1 the results were AHR activator 0, ssDAF-12 act -2, DAX1 inh-1 0, hcDAF-12 act -2, hgDAF-12 ag -1 and DAX1 inh-2 4.5*.
`Cc1ccc(CNC(=O)Nc2ccc(C)cc2)cc1` gave AHR activator 5, ssDAF-12 act 0, DAX1 inh-1 0, hcDAF-12 act 1, hgDAF-12 ag 4 and DAX1 inh-2 1.
